Screens as filed in PubChem BioAssay.
Pf apPOL inh = Pf-apPOL DNA polymerase inhibition | Recombinant Pf-apPOL, molecular beacon fluorescence, 1.5 h | inhibition, % at 10 µM | 210,000 compounds, 0.25% hits | AID 1794808
mHTT CaM bind = inhibitors of human mutant huntingtin-calmodulin interaction | P42858 | 190,000 compounds, 3.6% hits | inhibition, % at 15 µM | AlphaScreen His-mHTT/GST-CaM binding, luminescence | AID 1671202;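 also: 0% = both proteins with DMSO and 100% = one protein alone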
Target sequence (P42858 whole entry, looked up, stated change not applied): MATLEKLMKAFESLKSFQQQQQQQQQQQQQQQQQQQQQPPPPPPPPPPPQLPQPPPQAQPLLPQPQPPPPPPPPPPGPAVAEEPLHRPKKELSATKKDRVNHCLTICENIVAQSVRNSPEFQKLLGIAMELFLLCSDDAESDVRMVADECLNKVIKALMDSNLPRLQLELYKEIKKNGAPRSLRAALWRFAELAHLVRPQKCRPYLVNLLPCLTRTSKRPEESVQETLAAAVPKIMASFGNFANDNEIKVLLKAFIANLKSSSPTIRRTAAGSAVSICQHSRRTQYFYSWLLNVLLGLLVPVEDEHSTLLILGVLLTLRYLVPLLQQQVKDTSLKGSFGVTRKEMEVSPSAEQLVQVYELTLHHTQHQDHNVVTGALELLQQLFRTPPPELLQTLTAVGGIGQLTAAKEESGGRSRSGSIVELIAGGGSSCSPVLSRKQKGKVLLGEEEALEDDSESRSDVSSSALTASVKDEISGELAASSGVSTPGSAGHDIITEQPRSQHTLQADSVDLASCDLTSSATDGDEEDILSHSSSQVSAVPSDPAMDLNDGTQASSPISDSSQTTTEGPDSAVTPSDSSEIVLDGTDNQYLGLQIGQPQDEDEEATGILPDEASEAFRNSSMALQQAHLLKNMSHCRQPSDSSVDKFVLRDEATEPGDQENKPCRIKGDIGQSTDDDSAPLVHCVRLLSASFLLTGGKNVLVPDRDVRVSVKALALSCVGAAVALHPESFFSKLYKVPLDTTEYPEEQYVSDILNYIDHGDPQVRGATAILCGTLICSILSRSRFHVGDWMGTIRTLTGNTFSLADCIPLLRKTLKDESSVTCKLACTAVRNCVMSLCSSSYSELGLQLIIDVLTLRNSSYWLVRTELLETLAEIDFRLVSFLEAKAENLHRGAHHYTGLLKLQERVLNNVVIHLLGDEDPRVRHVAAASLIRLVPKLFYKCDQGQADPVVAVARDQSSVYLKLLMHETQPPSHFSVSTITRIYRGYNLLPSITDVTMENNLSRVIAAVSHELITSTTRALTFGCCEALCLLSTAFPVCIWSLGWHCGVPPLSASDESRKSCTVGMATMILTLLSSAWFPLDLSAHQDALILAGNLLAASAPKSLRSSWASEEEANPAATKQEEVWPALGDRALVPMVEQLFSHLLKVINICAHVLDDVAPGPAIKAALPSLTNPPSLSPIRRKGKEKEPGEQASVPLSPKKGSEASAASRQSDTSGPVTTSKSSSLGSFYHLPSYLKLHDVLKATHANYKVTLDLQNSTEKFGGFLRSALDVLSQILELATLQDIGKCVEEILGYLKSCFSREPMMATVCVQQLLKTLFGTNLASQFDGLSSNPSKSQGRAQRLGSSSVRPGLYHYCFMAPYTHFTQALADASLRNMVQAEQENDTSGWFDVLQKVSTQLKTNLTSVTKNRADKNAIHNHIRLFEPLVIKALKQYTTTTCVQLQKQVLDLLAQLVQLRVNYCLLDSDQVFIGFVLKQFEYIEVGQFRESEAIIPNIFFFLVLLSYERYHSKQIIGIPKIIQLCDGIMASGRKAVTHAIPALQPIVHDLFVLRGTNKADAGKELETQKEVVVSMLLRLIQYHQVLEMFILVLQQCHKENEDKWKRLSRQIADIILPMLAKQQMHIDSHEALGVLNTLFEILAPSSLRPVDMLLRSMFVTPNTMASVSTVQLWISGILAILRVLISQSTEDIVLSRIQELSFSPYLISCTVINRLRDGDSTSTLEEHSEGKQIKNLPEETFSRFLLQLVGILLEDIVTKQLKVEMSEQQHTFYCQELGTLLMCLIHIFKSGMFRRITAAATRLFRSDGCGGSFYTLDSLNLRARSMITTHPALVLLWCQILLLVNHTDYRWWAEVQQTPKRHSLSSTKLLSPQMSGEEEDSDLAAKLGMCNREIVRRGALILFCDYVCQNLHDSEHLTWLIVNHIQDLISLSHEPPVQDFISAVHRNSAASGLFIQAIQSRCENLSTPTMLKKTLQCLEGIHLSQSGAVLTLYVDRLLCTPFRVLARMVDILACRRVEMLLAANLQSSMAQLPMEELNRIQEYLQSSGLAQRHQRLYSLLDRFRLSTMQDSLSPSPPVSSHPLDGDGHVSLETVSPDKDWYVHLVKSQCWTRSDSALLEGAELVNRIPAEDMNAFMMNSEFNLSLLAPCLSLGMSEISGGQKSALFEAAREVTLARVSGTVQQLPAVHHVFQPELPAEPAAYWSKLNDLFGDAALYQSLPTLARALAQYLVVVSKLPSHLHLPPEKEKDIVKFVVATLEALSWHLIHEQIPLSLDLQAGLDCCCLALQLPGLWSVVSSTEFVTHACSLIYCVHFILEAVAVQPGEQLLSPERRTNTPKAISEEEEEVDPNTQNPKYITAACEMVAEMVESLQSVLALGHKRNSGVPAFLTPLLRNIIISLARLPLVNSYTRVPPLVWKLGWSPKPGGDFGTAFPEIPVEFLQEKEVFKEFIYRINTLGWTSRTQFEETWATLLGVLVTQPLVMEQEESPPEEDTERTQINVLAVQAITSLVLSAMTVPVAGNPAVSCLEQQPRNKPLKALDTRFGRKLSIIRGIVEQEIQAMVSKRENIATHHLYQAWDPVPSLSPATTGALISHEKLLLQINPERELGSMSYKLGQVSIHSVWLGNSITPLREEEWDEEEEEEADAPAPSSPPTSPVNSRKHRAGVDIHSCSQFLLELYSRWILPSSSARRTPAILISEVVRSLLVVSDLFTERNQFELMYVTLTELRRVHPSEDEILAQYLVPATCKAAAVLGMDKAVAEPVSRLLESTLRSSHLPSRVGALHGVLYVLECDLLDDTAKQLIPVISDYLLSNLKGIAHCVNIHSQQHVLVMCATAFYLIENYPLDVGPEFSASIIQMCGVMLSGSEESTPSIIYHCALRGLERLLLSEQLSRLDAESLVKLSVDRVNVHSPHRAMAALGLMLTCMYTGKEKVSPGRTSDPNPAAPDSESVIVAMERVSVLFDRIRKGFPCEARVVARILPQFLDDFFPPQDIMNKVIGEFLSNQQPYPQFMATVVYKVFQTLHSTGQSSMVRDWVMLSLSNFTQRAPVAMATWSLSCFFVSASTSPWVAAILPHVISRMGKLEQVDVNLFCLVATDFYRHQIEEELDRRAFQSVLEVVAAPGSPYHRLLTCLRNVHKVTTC
Active calls of the source: *; ! = not confirmed by another sample. Shown is part of a subset that was picked to be rich in hits. Rule as the data show it: active = inhibition above about 50%; inactive = the rest.

Screening C=CCOc1ccc(/C=c2\sc3ncnn3c2=O)cc1OC returned Pf apPOL inh 3 and mHTT CaM bind 1.
Screening Cn1c(=NN=C2CCCCC2)sc2ccccc21 returned Pf apPOL inh -14.
`CCN(CC)c1nc(C)nc2c1cnn2-c1cccc(Cl)c1` gave Pf apPOL inh -1 and mHTT CaM bind -70.
Screening COc1ccc(-c2c3c(=O)n(C)c(=O)n(C)c3cn2-c2ccccc2O)cc1 returned Pf apPOL inh 92* and mHTT CaM bind 21.
Screening CC(=NCCCN1CCOCC1)c1c(-c2ccccc2)[nH]n(-c2nc3ccccc3s2)c1=O returned Pf apPOL inh -3 and mHTT CaM bind 51*.
`Cc1ccc(C)c(S(=O)(=O)N2CCc3nc[nH]c3C2)c1` gave Pf apPOL inh -2 and mHTT CaM bind 4.
O=c1c2c([nH]c3ccccc13)OCCC2 was read as Pf apPOL inh -2 and mHTT CaM bind -8.
`CCOC1=CC(=Cc2c(N)n3nc(COc4ccccc4)sc3nc2=O)C=CC1=O` gave Pf apPOL inh 0 and mHTT CaM bind 31.
O=C1CC(C(=O)N2CCc3ccccc3C2)CN1CCc1c[nH]c2ccc(F)cc12 (centres undefined) was read as Pf apPOL inh 2 and mHTT CaM bind 46.
For CCn1nc(C)c(C=O)c1C the results were mHTT CaM bind -4.
COc1cc(C(=O)N2CCC(n3c(-c4ccoc4)nc4cccnc43)C2)ccc1C (centres undefined) was read as Pf apPOL inh -2 and mHTT CaM bind 47.
CC(C)C(=O)NC(c1ccc(Cl)cc1Cl)c1ccc2cccnc2c1O (centres undefined) was read as Pf apPOL inh -66 and mHTT CaM bind 96*.
O=C(Nc1ccccc1)c1ccccc1 was read as Pf apPOL inh -7.
N#CC1=C(N)SC(N)=C(C#N)C1c1ccc(Cl)cc1Cl was read as Pf apPOL inh -8 and mHTT CaM bind 8.
Screening Cc1ccc(NC(=O)c2ccc(Cl)c(NC(=O)c3ccc([N+](=O)[O-])cc3)c2)cc1 returned Pf apPOL inh 12 and mHTT CaM bind 5.
`Fc1ccccc1CN1CCc2nc(N3CCN(c4ncccn4)CC3)ncc2C1` gave Pf apPOL inh -1 and mHTT CaM bind 100*.
Screening Nc1ccc(N=Nc2ccccc2)c(N)n1 returned mHTT CaM bind 52*.
For CCCC(=O)NC(c1ccco1)c1cc([N+](=O)[O-])c2cccnc2c1O (centres undefined) the results were Pf apPOL inh 5 and mHTT CaM bind 100*.
For COc1ccc(C2CC(c3c(-c4ccccc4)c4cc(Br)ccc4[nH]c3=O)=NO2)cc1 (centres undefined) the results were Pf apPOL inh 6 and mHTT CaM bind 15.
Screening CCCC(=O)NC(c1cccs1)c1cc(Cl)c2cccnc2c1O (centres undefined) returned Pf apPOL inh -5 and mHTT CaM bind 100*.
For CCOC(=O)/C=C1\CN(Cc2ccc(OC)cc2)S(=O)(=O)c2ccc(C(F)(F)F)cc21 the results were Pf apPOL inh 78* and mHTT CaM bind 53*.
For O=C(c1cccc(Cl)c1)N1N=C(C(F)(F)F)CC1(O)c1ccc(Cl)cc1 (centres undefined) the results were Pf apPOL inh 12 and mHTT CaM bind 76*.
For CCOc1cc(N2CCOCC2)c(OCC)cc1N the results were Pf apPOL inh -6 and mHTT CaM bind 53*.
Screening Cc1noc(C2CN(CC(=O)Nc3ccc4c(c3)OCCO4)C2)n1 returned Pf apPOL inh -5 and mHTT CaM bind -5.
`CCCCCCN1C[C@H](O)[C@@H](n2cc(-c3ccc(F)cc3)nn2)C[C@@H]1c1ccccc1` gave Pf apPOL inh -4 and mHTT CaM bind 4.
For O=C(c1ccc(Cl)cc1[N+](=O)[O-])N1CCN(c2ccccc2F)CC1 the results were Pf apPOL inh -2 and mHTT CaM bind 14.
For COc1ccccc1N1C(=O)C2C3C=CC(C)(O3)C2C1=O (centres undefined) the results were Pf apPOL inh -2 and mHTT CaM bind 0.
CN1CCc2c(sc3c2C(=O)NC(c2ccc(O)cc2)N3)C1 (centres undefined) was read as Pf apPOL inh -9 and mHTT CaM bind 9.
O=C(NC1CCCC1)C1c2ccccc2C(=O)N1Cc1ccccc1Cl (centres undefined) was read as Pf apPOL inh 1 and mHTT CaM bind 53*.
Screening COc1cccc(C2c3c(oc4cc(OC)ccc4c3=O)C(=O)N2CCN(C)C)c1 (centres undefined) returned Pf apPOL inh 4 and mHTT CaM bind 4.
Screening CCCc1nc2ccccc2n1Cc1ccccc1 returned Pf apPOL inh -4 and mHTT CaM bind -4.
`CC(C)(C)N=C1Nc2ccccc2NC12CCCN(C(=O)Cc1cccs1)C2` (centres undefined) gave Pf apPOL inh 0 and mHTT CaM bind 64*.
CC(=O)OCC1OC(Sc2ccccc2)C(OC(C)=O)C(OC(C)=O)C1OC(C)=O (centres undefined) was read as Pf apPOL inh -12.
`Cn1c(C(=O)NCc2ccccc2)cc2c1CCN(Cc1ccccc1)C2` gave Pf apPOL inh -1 and mHTT CaM bind 63*.
For CC1C(=O)C(C)C(c2ccc(N(C)C)cc2)NC1c1ccc(N(C)C)cc1 (centres undefined) the results were Pf apPOL inh -81 and mHTT CaM bind 77*.
For Cc1ccc(O)c(N=C2C(=O)Nc3ccccc32)c1 the results were Pf apPOL inh 1 and mHTT CaM bind 56*.
Screening CCCN1C(=O)Cc2ccccc2C1C(=O)N1CCN(c2ccccc2OC)CC1 (centres undefined) returned Pf apPOL inh -2 and mHTT CaM bind 15.
`CN(CCOc1ccccc1)S(=O)(=O)c1ccc2c(c1)oc1ccccc12` gave mHTT CaM bind -31.
For Cc1nc(CC(=O)NC2CCc3[nH]c4cc(Cl)cc(Cl)c4c3C2)c(C)s1 (centres undefined) the results were Pf apPOL inh 1 and mHTT CaM bind 78*.
Screening O=C(Nc1ccc(Br)cc1F)C1CCN(C(=O)Cc2ccccc2)CC1 returned Pf apPOL inh -1 and mHTT CaM bind 11.
Screening O=C1OC(c2ccc(Cl)cc2)=C/C1=C\c1ccc(Br)o1 returned Pf apPOL inh 4 and mHTT CaM bind 5.
Screening Cc1sc2ccn(C)c(=O)c2c1C(=O)N1CCCCCC1 returned Pf apPOL inh -1 and mHTT CaM bind 7.
For O=C(Cc1nc(-c2cccnc2)n[nH]1)Nc1ccc(F)c(F)c1 the results were Pf apPOL inh -1 and mHTT CaM bind 2.
`O=C(COc1ccccc1)N1CCOCC1` gave Pf apPOL inh -2 and mHTT CaM bind -5.
For CC(=O)Nc1nc2nccc(-c3ccccc3)n2n1 the results were Pf apPOL inh -6 and mHTT CaM bind -4.
CCCCC[C@H]1CN(CCCC)C(=O)[C@@H]1CC(=O)NCc1ccc(OC)cc1 was read as Pf apPOL inh -2 and mHTT CaM bind 16.
